# Data reported in PubChem BioAssay AID1529 (NMMLSC, 2009).
# Hit rate of the full screen: of about 290,000 compounds, about 4,200 (1.4%) were called active. The entries come from a sample that favours actives as a whole. Values without a mark were called inactive.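 The calls were made as follows: active = binding response more than 3 SD above or below the average of its plate-row segment, actives on both sides; inconclusive = wells at one plate position flagged as instrument error; inactive = the rest.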
# Molecular target: Mitogen-activated protein kinase kinase kinase 3 (Homo sapiens) (UniProt Q99759)
# Sequence (Q99759 whole entry, looked up): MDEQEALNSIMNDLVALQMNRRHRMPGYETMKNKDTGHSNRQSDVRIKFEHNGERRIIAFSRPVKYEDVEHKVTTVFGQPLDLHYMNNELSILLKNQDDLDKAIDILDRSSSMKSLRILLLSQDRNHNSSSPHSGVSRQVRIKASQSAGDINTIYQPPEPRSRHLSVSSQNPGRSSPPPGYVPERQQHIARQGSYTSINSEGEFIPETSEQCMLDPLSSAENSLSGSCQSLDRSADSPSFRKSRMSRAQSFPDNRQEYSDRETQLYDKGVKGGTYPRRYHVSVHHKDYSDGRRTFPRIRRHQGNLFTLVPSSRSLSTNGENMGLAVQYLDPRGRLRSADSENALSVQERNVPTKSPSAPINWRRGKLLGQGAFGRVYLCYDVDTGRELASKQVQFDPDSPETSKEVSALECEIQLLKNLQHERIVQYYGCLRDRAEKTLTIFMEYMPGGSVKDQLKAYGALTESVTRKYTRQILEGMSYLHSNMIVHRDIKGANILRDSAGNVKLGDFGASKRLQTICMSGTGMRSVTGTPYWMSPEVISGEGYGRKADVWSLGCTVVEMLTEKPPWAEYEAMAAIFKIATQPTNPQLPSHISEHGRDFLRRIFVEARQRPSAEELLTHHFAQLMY
# Experiment: modulators of MEKK3-MEK5 PB1 binding, primary screen, biochemical, wildtype MEKK3, multiplex bead flow cytometry, Alexa488-MEK5 (AID 1529);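 also: Alexa488 bead fluorescence after subtracting the streptavidin-only scavenger bead signal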
# Conditions: bead-based flow cytometry, Alexa488-MEK5 binding to MEKK3; at 10 µM; actives lie on both sides; 0 = blocked by unlabeled MEK5, 100 = vehicle
row,Compound,binding response (% of control)
1,Cc1ccc(N2C(=O)CC(N3CCSCC3)C2=O)c(C)c1 (stereo not given),55% [inhibitor] (active)
2,CCCc1cc(=S)n2c([nH]c3ccccc32)c1C#N,1% [inhibitor] (active)
3,COc1ccc(C(=O)NNC(=S)NC(=O)c2ccccc2)cc1,101%
4,CC(C)CC(=O)NC(=S)NCc1ccccc1,141% (active)
5,CCc1nc2nc(C)c(NS(=O)(=O)c3ccc4c(c3)CCCC4)c(=O)n2[nH]1,101%
6,Clc1ccc(-n2nnnc2-c2cnc(-c3ccccn3)nc2-c2cccs2)cc1,100%
7,N#C/C(=C\c1ccccc1C(F)(F)F)C(=O)Nc1ccccc1F,97%
8,CCc1nnc(SCc2cccc(F)c2)nc1CC,101%
9,O=C(CSc1nc(-c2ccccc2)cs1)Nc1cccc([N+](=O)[O-])c1,103%
10,NC(=O)c1c(NC(=O)c2ccccc2)sc2c1CCCC2,102%
11,CC1Cc2ccccc2N1C1=CC(=O)CC(C)(C)C1 (stereo not given),100%
12,O=C(c1ccc(Br)o1)N(c1ccccn1)C1CCCCC1,131% (active)
13,O=C(OCc1cc(Cl)ccc1OC(F)F)c1cccnc1,146% (active)
14,CN(c1ccc(C(=O)NCCC2=CCCCC2)cc1)S(C)(=O)=O,100%
15,Cc1cccc(OCCC(=O)Nc2ccccc2C(N)=O)c1,104%
16,C=CCn1c(=S)sc2c(=O)[nH]c(C)nc21,131% (active)
17,Cc1ccc(S(=O)(=O)N(C)CC(=O)OCC(=O)Nc2ccccc2)cc1,94%
18,Cc1ccc(C(=O)N/C(=C/c2cccnc2)C(=O)O)cc1,95%
19,CCc1nn(CCCC(=O)Nc2ccc(C)cc2C)c(=O)c2cc3occc3n12,99%
20,CCn1c(=O)c2cc(C(=O)Nc3cccc(C(C)=O)c3)sc2c2ccccc21,106%
21,CCCC/S(C)=N/S(=O)(=O)c1ccc(C)cc1 (stereo not given),100%
22,COc1ccc(CNC(=O)[C@@H]2CC=C[C@@H]3CCN(C4CC4)C(=O)[C@@H]32)cc1,101%
23,CC(=O)N(c1ccc2oc(=O)sc2c1)S(=O)(=O)c1ccc(C)cc1,103%
24,COCC(C)NC(=O)COc1nncc2ccccc12 (stereo not given),39% [inhibitor] (active)

row,Compound,binding response (% of control)
1,Cc1noc(C)c1C(=O)OCC(=O)/C=C1\N(C)c2ccccc2C1(C)C,100%
2,COC(=O)c1c(NC(=O)COC(=O)[C@@H](NS(=O)(=O)c2ccccc2)C(C)C)sc2c1CCC2,2% [inhibitor] (active)
3,CCOc1ccc(C(=O)Nc2ccc(CN3CCOCC3)cc2)cc1Cl,103%
4,COc1ccc(Cc2nc3ccc(C(=O)N4CCC(N(C)C)C4)cc3o2)cc1 (stereo not given),97%
5,COc1cc(CNCc2ccc3c(c2)OCO3)c([N+](=O)[O-])cc1OC,95%
6,Cc1nnc(SCC(=O)Nc2ccc(S(=O)(=O)Nc3ccc(Cl)nn3)cc2)s1,99%
7,COc1cc(/C=N/NC(=O)CNC(=O)c2ccncc2)ccc1OC(C)=O,105%
8,O=C(O)CCCN1C(=O)c2ccccc2Sc2ncccc21,107%
9,O=C1CCN(CCCc2ccccc2)CCN1CCO,101%
10,FC(F)(F)c1nc(-c2ccccc2)ncc1-c1nnnn1-c1ccccc1,48% [inhibitor] (active)
11,O=C(Nc1cccc2ncccc12)c1ccc(-c2ccc(Cl)cc2Cl)o1,102%
12,CCOC(=O)c1ccc(NC(=O)CNC(=O)c2ccco2)cc1,108%
13,CN(C)CCCN(C(=O)COc1ccccc1)c1nc2c(Cl)cccc2s1,35% [inhibitor] (active)
14,O=C(NC1CCCCCC1)c1cccnc1Sc1ccc(Cl)cc1,91%
15,COc1ccc(N2CCN(Cc3nnc(-c4ccccc4)o3)CC2)cc1,139% (active)
16,O=c1cc(N2CCN(Cc3ccccc3)CC2)c(-c2ccccc2)n[nH]1,101%
17,CC(=O)Nc1ccc(NC(=O)COc2ccc(-c3ccccc3)cc2)cc1,99%
18,Cc1ccc(CC2C(=O)N(c3ccc(F)cc3)C(=O)C2C)cc1 (stereo not given),99%
19,COc1ccc(S(=O)(=O)N2CCOC2CNC(=O)C(=O)NCc2ccc(F)cc2)cc1 (stereo not given),98%
20,CCOc1ccccc1NC(=O)COc1ccc(S(=O)(=O)N2CCCC2)cc1,98%
21,COC(=O)c1ccc(N2CCOCC2)c(NC(=O)c2ccc(Br)o2)c1,101%
22,Cc1c(CN2CC[C@@H](N3CCN(c4ccccn4)CC3)[C@H](O)C2)[nH]c2ccc(F)cc12,104%
23,O=S(=O)(c1ccccc1)N(Cc1cccc(F)c1)c1ccccc1,99%
24,COc1ccc(-c2[nH]ncc2CN(C)Cc2cccnc2)c(F)c1,108%

row,Compound,binding response (% of control)
1,Cn1c(SCc2nc3ccccc3s2)nnc1-c1ccc2c(c1)OCO2,19% [inhibitor] (active)
2,Cc1c(S(=O)(=O)NC(C)c2ccccc2)c(=O)n(C)c(=O)n1C (stereo not given),101%
3,Cc1ccc(-n2nc(C)c(/C=N/NC(=O)c3cccs3)c2Cl)cc1,106%
4,Cc1cccc(CSc2nc3c(c(=O)n2C)SCC3)c1,100%
5,Cc1ccc(S(=O)(=O)N2CCC3(CC2)OCCO3)c(C)c1,101%
6,COc1cccc(N2CCN(c3ccc4nnc(CCC(=O)N5CCN(C)CC5)n4n3)CC2)c1,100%
7,COc1ccc(NC(=O)COc2ccc(C(=O)c3ccc(F)cc3)cc2)cc1S(N)(=O)=O,100%
8,COc1ccc(N2CCN(C(=O)CN3C(=O)COc4ccccc43)CC2)cc1,101%
9,COc1cc(NC(=O)c2cccnc2SC)cc(OC)c1,110%
10,COc1ccccc1CNC(=O)c1ccc(N(C)S(=O)(=O)c2ccc(C)cc2)cc1,96%
11,CCOC(=O)Cn1c(O)c(N=NC(=O)CNC(=O)Cc2ccccc2)c2ccccc21,99%
12,CC1CCN(C2=NC(=O)/C(=C/c3ccc(O)cc3)S2)CC1,100%
13,O=C1N[C@H](Cc2ccccc2)C(=O)N[C@H]1Cc1cn(S(=O)(=O)c2ccccc2)c2ccccc12,106%
14,CCn1c(SCC(=O)NC2CCCC2)nnc1-c1ccoc1C,98%
15,Cc1cccc(OCCNC(=O)CSc2ccc(C(F)(F)F)cc2[N+](=O)[O-])c1,133% (active)
16,CNC[C@H](CC1CCCCC1)NC[C@H](NCCC1CCCC1)[C@H](C)O,102%
17,Fc1ccc2c(c1)C(c1cccnc1)=NNC(c1cccs1)=N2,107%
18,Fc1ccccc1/C=N/Nc1cc(N2CCCCC2)ncn1,105%
19,CCOc1ccc(N(CC(=O)Nc2ccccc2F)S(=O)(=O)c2c(C)[nH]c(=O)[nH]c2=O)cc1,101%
20,CCOC(=O)C(NS(=O)(=O)c1ccc(C)cc1)(C(F)(F)F)P(=O)(OCC(C)C)OCC(C)C (stereo not given),140% (active)
21,COCCNc1ccc(-c2n[nH]c(=O)c3ccccc23)cc1[N+](=O)[O-],103%
22,NC(=O)C1CCN(C(=O)CC2C(=O)NCCN2Cc2cccc(Oc3ccccc3)c2)CC1 (stereo not given),101%
23,Clc1ccc(-c2nnc(SCc3nc4ccccc4s3)o2)cc1,150% (active)
24,COc1ccc(NC(=O)NNC(=O)COc2cc(C)c(Cl)c(C)c2)c(OC)c1,105%

row,Compound,binding response (% of control)
1,Nc1nc(SCc2cccc(Br)c2)n[nH]1,105%
2,COc1cc(NC(=O)CN2C(=O)NC(C)(c3ccc(OC(F)F)cc3)C2=O)cc(OC)c1OC (stereo not given),100%
3,Cc1nc(-c2ccccc2)sc1C1(C)CC(c2cccnc2)=NO1 (stereo not given),104%
4,COC(C[C@@H]1O[C@@H]1C(=O)[C@H](C)OCc1ccccc1)OC,98%
5,Cc1cc(C)nc(-n2nc(C)cc2NC(=O)c2ccc(F)cc2F)n1,105%
6,CC(C)[C@H](NC(=O)N1CCn2c1nc1ccccc12)C(=O)NCCc1ccccc1,100%
7,COc1ccc(CCNc2nc3ccc(C)cc3n3cnnc23)cc1OC,102%
8,CC1(C)Cc2cccc(OCC(N)=O)c2O1,100%
9,O=C(Nc1ccc(Cl)cc1)Nc1ccc(C(=O)N2CCOCC2)cc1,103%
10,COc1cc(NC(=O)C2CCN(c3cnccn3)CC2)cc(OC)c1,102%
11,CSCC[C@H](NC(=O)CCCn1nnc2ccccc2c1=O)C(=O)O,137% (active)
12,COc1ccccc1N1CCN(Cc2ccc(OC)c3ccccc23)CC1,105%
13,Cc1ccc(NC(=O)COc2ccc(/C=C3/NC(=O)NC3=O)cc2)cc1,99%
14,O=S(=O)(Nc1ccccc1Br)c1cccs1,100%
15,COc1nnc(-c2ccc(C)c(S(=O)(=O)N(C)C)c2)c2ccccc12,101%
16,Brc1ccccc1C1N=C(c2ccccc2)NO1 (stereo not given),103%
17,CCc1ccc(N(CC(=O)Nc2sc3c(c2C(=O)OC)CCCC3)S(C)(=O)=O)cc1,92%
18,O=C(N/N=C/c1ccccc1O)/C(=C/c1ccccc1)CCO,108%
19,O=S(=O)(c1cccc(Cn2nnc(-c3ccc(F)cc3)n2)c1)N1CCOCC1,103%
20,O=C(CCN1CCN(C/C=C/c2ccccc2)CC1)Nc1ccccc1Cl,104%
21,C=CCn1c(-c2sc(-c3ccccc3)nc2C)n[nH]c1=S,99%
22,O=C(O)/C=C\C(=O)Nc1ccc(OCc2ccccc2)cc1,130% (active)
23,COc1ccc(C(=O)O/N=C(\N)c2ccccn2)cc1[N+](=O)[O-],107%
